Assay results as given in ChEMBL document CHEMBL5308541, “MAIP: An Open-Source Tool to Enrich High-Throughput Screening Output and Identify Novel, Druglike Molecules with Antimalarial Activity” (ACS Med Chem Lett, 2023).
Screen size: about 4,800 compounds; about 410 (8.5%) showed an effect of 50% or more. What follows is part of a selection rich in strong results, with near analogues and random picks from the rest.

System: Plasmodium falciparum
Assay: Confirmatory screen in NF54 pLDH assay, in single point, at 2uM, 72h
Format: functional, Erythrocyte
Conditions: timepoint 72 hour

Compound | % Inhibition
Cc1cc(N2CCC(NC3CCCC3Cc3ccc(F)cc3)CC2)nc(N)n1 (stereo not drawn) | 103%
Cc1noc(-c2ccnc(NC[C@@H](c3ccccn3)N3CCOCC3)c2)n1 | 100%
Cc1ccc2nccc(N3CCC(N4CCC(O)CC4)CC3)c2c1 | 12%
Nc1ccc(Nc2ccc(F)cc2)c2ccncc12 | 70%
CCc1cc(Nc2ccc(N3CCOCC3)nc2)nc(-c2ccncc2)n1 | 42%
CCN1CCN(C[C@@H](C)CNCc2cc(-c3ccccc3)ccc2OC)CC1 | -4%
CN1CCC(N2CCC(NC(=O)c3ccc(S(=O)(=O)N(C)C4CCCCC4)cc3)CC2)CC1 | 39%
Cc1ccccc1-c1cccc(CNCCCN2CCC[C@H](O)C2)c1 | 17%
Cc1nc2ccc(Oc3ccccc3)cc2c(O)c1CN(C)C1CCN(C)CC1 | 28%
NCC1(O)CCN(c2ccnc3cc(F)c(Cl)cc23)CC1 | 97%
COc1ccc2[nH]cc(-c3ccc(N)nc3)c2c1 | -21%
Cc1nc(-c2ccccn2)nc(NC2CCN(CC(F)F)CC2)c1C | 24%
CN(CCCn1ccnc1)c1ccnc2cc(Br)ccc12 | 98%
CN1CCC(Oc2ccc(NC(=O)c3cn4ccnc4s3)cn2)CC1 | 92%
CCN1C[C@H](Nc2nc(C)nc3sccc23)[C@@H](OC)C1 | 101%
CC(CNc1nc(NCC(C)N2CCOCC2)c2cc(Cl)ccc2n1)N1CCOCC1 (stereo not drawn) | 102%
CN(C)C1CCN(CCN[C@H]2CCc3ccc(F)cc32)CC1 | 97%
Cc1ccc(-c2cc(C(=O)NC3CCN(C4CCN(C)CC4)CC3)n[nH]2)cc1C | 102%
CCNc1cc(C)nc(NCCNC(=O)Nc2cc(F)cc(F)c2)n1 | 92%
Cc1cc(NC[C@H](O)COc2ccc(F)cc2)nc2ccccc12 | 81%
O=C(NCc1ccc(OC(F)(F)F)cc1)N(CCN1CCCC1)[C@H]1CCCNC1 | 33%
Cc1ccc2[nH]c(CNC[C@@H](CO)C3CCC3)cc2c1C | 80%
Cc1ccccc1-c1cccc(N2CCC(NCC3CCNCC3)CC2)c1 | 100%
Nc1ccc(-c2cc(OC(F)(F)F)ccc2O)cn1 | 14%
Fc1ccc(-n2cc(CNCCC3CCN(c4ccncc4)CC3)cn2)cc1 | 102%
O[C@H]1CCN(Cc2ccccc2CNc2cccc(-n3ccnc3)n2)C1 | 101%

Compound | % Inhibition
Cc1cc(N2CCC(Nc3ccnc4ccncc34)CC2)nc(C)n1 | 7%
COc1ccc2c(C)cc(NCCCN3CCC[C@H](C(N)=O)C3)nc2c1 | 100%
CN([C@@H](c1ccccc1)c1ccccc1Br)S(=O)(=O)c1c[nH]c2ncccc12 | 67%
Cc1nc(N2CCN(C)CC2)cc(N2CCN(S(=O)(=O)c3ccccc3C(F)(F)F)CC2)n1 | 56%
O[C@H]1CCN(Cc2cccc(NCc3cn4ccnc4s3)c2)C1 | 45%
Cc1ccc2nc(CCCNC3CCN(c4cc(C)nc(N)n4)CC3)oc2c1 | 59%
Nc1ccnc2ccc(-c3ccc(C(=O)NCC4CCOCC4)cc3)cc12 | 102%
Nc1cc(N2CCC(c3nc4cc(F)ccc4[nH]3)CC2)nc(N2CCOCC2)n1 | 42%
CCN1CCN([C@H]2CCN(c3ccnc4ccncc34)C2)CC1 | 98%
CN(C)CCN1CCC(NC2CCC(O)(c3cccc(Cl)c3)CC2)CC1 (stereo not drawn) | 33%
CN(C)CCN1CCC(CNCc2ccc3ncccc3c2)CC1 | 29%
COc1ccc2nc(C)cc(NCc3cccc(NC(=O)c4ccco4)c3)c2c1 | 105%
CCN1CCC[C@H](Nc2cccc(-n3ccnc3)n2)C1 | 32%
CN1CCC[C@H](CN2CCN(Cc3cc4n(n3)CCCNC4)CC2)C1 | -7%
O[C@H](COc1ccccc1CNCc1cc(-c2ccccc2)[nH]n1)CN1CCCCC1 | 103%
CCCN1CCC(Nc2cc(C)nc3ccccc23)CC1 | 89%
CC(C)c1ccc(-c2noc(CCN3CCN(CCCN(C)C)CC3)n2)cc1 | 30%
Cc1sc2nc(-c3ccccn3)nc(NCCc3nccn3C)c2c1-c1ccccc1 | 65%
c1ccc(-c2nc3c(c(NCCNc4ncccn4)n2)CCC3)nc1 | 23%
COc1ccc(CNCc2cc3ccccc3[nH]2)cc1CN(C)C | 36%
O=C1CN(C(=O)c2ccnc3ccccc23)CCN1Cc1ccccc1F | 63%
CN(C)Cc1cccc(CCNCc2csc(-c3ccc(C(F)(F)F)cc3)n2)c1 | 88%
Cc1cc(O)c(Cl)cc1-c1cccc2c(N)ccnc12 | 94%
COCCN1CC[C@H](CN(C)c2ccnc3cc(Cl)ccc23)C1 | 102%
CNc1nc(N[C@H]2CCCN(Cc3ccc(Cl)cc3)C2)nc2c1CCC2 | 100%
NCCCCc1c(-c2cccnc2)[nH]c2c(Cl)cc(Cl)cc12 | 75%

Compound | % Inhibition
N#Cc1ccc(N2C[C@H](COCC3CC3)C3(CCN(Cc4cccc(O)c4)CC3)C2)cc1C(F)(F)F | 89%
Clc1cccc(N2CC[C@H](CNC3CCN(Cc4ccco4)CC3)C2)c1 | 97%
Cc1cc(N2CCC(NCCCN3CCCc4ccccc43)CC2)nc(N)n1 | 88%
CCCC(=O)NC1COCC1Cc1ccncc1 (stereo not drawn) | 86%
COC(=O)c1cn(CCNc2ccnc3cc(Cl)ccc23)cc2c(O)nnc1-2 | 103%
CCN1CCN(c2ccccc2CNCCC2CCN(C)CC2)CC1 | 2%
Brc1cccc(NCCNC2CCN(Cc3cccnc3)CC2)c1 | 41%
Cc1cccc(Nc2ccnc(Nc3ccc(N4CCN(C)CC4)cc3)n2)c1 | 99%
COCCCN1CCC(Nc2ncnc3cc(C)c(C)cc23)CC1 | 94%
OC1(c2ccc(Cl)cc2)CCN(C[C@@H]2CCCN3CCCC[C@H]23)CC1 | 88%
CCN(Cc1[nH]c2ccc(Cl)cc2c1C)CC1CCN(C2CCN(C)CC2)CC1 | 102%
CN1CCN(CC2CCN(c3ccnc4ccccc34)CC2)CC1 | 103%
O=C(Nc1cncnc1N1CCCC1)c1cc(F)cc2[nH]cnc12 | -8%
CCc1oc2ccccc2c1CNC[C@H](O)c1ccc(Cl)cc1 | 99%
COc1ccc2[nH]cc(C3=CCN(c4ccc5nnc(-c6ccccc6F)n5n4)CC3)c2c1 | 41%
Cc1c(CN2CCC(O)(Cn3ccnc3)CC2)[nH]c2c(Cl)cccc12 | 99%
c1ccc2c(Nc3ccc4[nH]cnc4c3)c3ccccc3nc2c1 | 102%
COc1cc2nc(NCC3(N4CCN(C)CC4)CCCC3)cc(C)c2cc1OC | 103%
Cn1cncc1[C@@H]1CNC[C@H]1CNC(=O)c1ccccc1NC1CCCCC1 | 73%
Cc1ccc2nc(-c3cccc(NC(=O)c4ccc(OC(F)(F)F)c(Cl)c4)c3)[nH]c2n1 | 74%
O=C(CCc1nnc(-c2ccc(-c3ccccc3)cc2)o1)NC[C@@H]1CCCN2CCCC[C@H]12 | 86%
Cc1cc(N2CCC(N(C)Cc3cc(-c4ccccc4)n[nH]3)CC2)nc(N)n1 | 52%
CC1(N2CCC2)CCC(NC[C@H]2CCN(Cc3ccccc3)C2)CC1 (stereo partly drawn) | 66%
CN(C)C1(CNc2nc(C(F)(F)F)nc3cc4c(cc23)OCO4)CCCCCC1 | 49%
COCCN1CCC[C@H](CNCc2cnn(-c3ccc4ccccc4c3)c2)C1 | 13%
Cc1ocnc1CNC[C@H](O)c1ccc(Cl)c(Cl)c1 | 97%

Compound | % Inhibition
Cc1cc(F)ccc1N1CCC(NCCCNc2cccnc2)CC1 | -2%
N#Cc1cccc(Cl)c1N1CCC(N2CCCC2)CC1 | 38%
CN1CCC(N(Cc2ccccc2)C(=O)c2cc3cnccc3[nH]2)CC1 | 58%
Cc1cc(C)c(CN2CCN(C)CC2)cc1CNCCCn1ccnc1C | 44%
Nc1ccnc(-c2cccc3[nH]ccc23)c1 | 0%
Cc1cnccc1NCCNCc1cccc(OCCCCN2CCOCC2)c1 | 95%
CCN(Cc1cnn(-c2cccc(Cl)c2)c1)CC1CCN(C2CCN(C)CC2)CC1 | 92%
Brc1ccc2[nH]c3c(c2c1)CCCC3NC1CCc2[nH]cnc2C1 (stereo not drawn) | 104%
Cc1cc(O)c(Cl)cc1-c1ccc2nccc(N)c2c1 | 100%
CCNc1nc(C)cc(Nc2ccc(NC(=O)Nc3ccc(F)cc3F)cc2)n1 | 99%
CNc1nc(C)c(-c2ccnc(Nc3cccc(S(C)(=O)=O)c3)n2)s1 | 45%
COc1ccc(-c2cc(-c3ccccc3O)n([C@@H]3C(=O)Nc4ccc(Br)cc43)n2)cc1 | 46%
CN(CCCc1cc(-c2ccc(F)cc2)n[nH]1)CC1CCNCC1 | 17%
O=C(NCCNc1ccnc2ccncc12)c1ccc(C(F)(F)F)cc1 | 43%
CNc1nc(C)cc(N[C@@H]2COc3ccccc3C2)n1 | 89%
CN(c1ccccc1)c1ccc(CN2CCN([C@H]3CCNC3)CC2)cc1 | 0%
Cc1ccccc1CN1CCC(CNc2c3c(nc4ccccc24)CCC3)CC1 | 103%
COc1ccc(-c2cncc(C(=O)NCC3CCN(CCN(C)C)CC3)c2)cc1 | 96%
CC(C)CCOc1ccc2[nH]c(-c3cc(N4CCC[C@@H]4CS(C)(=O)=O)ccn3)cc2c1 | 98%
CCc1ccc2ncnc(NCCCN3CCN(CCO)CC3)c2c1 | 85%
CN(C)C1(CNc2nc(C(F)(F)F)nc3cc(F)ccc23)CCCCCC1 | 57%
Nc1nc(NCC2CCN(CCc3ccccc3)CC2)cc([C@H]2C[C@@H](N)C2)n1 | 26%
N[C@H]1CC[C@@H](NC2CCN(c3ccc(F)c(F)c3)CC2)CC1 | 35%
CN(C[C@H](O)COc1cccc(CNCCCOc2cccnc2)c1)C1CCCCC1 | 44%
c1cncc(-c2ccc(CNC3CCN(Cc4cccs4)CC3)cc2)c1 | 86%
